# Measurements reported in PubChem BioAssay (NCI).
# This is part of a sample that, as a whole, favours compounds with a hit. Of some 79,000 tested, about 15% had one in any assay. The source made the active and inactive calls. No stated cut-off is given here; in the data, active means growth inhibition above about 70%; inactive means the rest.
# Test: NCI Yeast Anticancer Drug Screen. Data for the rad50 strain (AID 155);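 further: 0% = growth of vehicle-only cultures of the same strain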
# Conditions: S. cerevisiae rad50 strain growth inhibition; at 50.0 µM; stronger effect = higher value
# How it was run: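 Readout: growth inhibition relative to vehicle-treated cultures. Compound exposure was carried out in a genetically defined yeast strain deficient in DNA damage repair.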
row,Compound,growth inhibition
1,Nc1cn[nH]c(=O)n1,-3.6% (inactive)
2,O=C(O)C1(NO)CCCCC1,-6.9% (inactive)
3,O=S(=O)(N1CCCCC1)N1CCCCC1,2.3% (inactive)
4,O=C(Cc1ccccc1)Nc1cccc2ccccc12,6.15% (inactive)
5,Nc1ccc(C(=O)Nc2ccc3c(ccc4ccccc43)c2)cc1,-5.8% (inactive)
6,O=S1(=O)OCOS(=O)(=O)OCO1,-24.9% (inactive)
7,Cc1ccc(S(=O)(=O)n2ccnc2)cc1,-46% (inactive)
8,Cc1cnc(N)s1,3.8% (inactive)
9,CC(C)CC1NC(=O)C(C(C)C)NC(=O)CC(C)COC(=O)C(CC(C)C)N(C)C(=O)C(C(C)C)NC(=O)C(C(C)C)OC1=O (stereo not given),-8.2% (inactive)
10,O=C(c1nc2ccccc2[nH]1)N1CCN(c2ccccc2)CC1,2.95% (inactive)
11,CSC1=Nc2ccccc2N=C(c2ccccc2)C1,41.9% (inactive)
12,O=[N+]([O-])C1C=Nc2ccccc2N=C1,19.7% (inactive)
13,O=C(CO)c1ccc(-c2ccccc2)cc1,-8% (inactive)
14,Nc1c(S(=O)(=O)O)cc(Br)c2c1C(=O)c1ccccc1C2=O,54.5% (inactive)
15,COc1cc(C(O)C(CO)Oc2c(OC)cc(C3OCC4C(c5cc(OC)c(O)c(OC)c5)OCC34)cc2OC)ccc1O (stereo not given),20.1% (inactive)
16,N#CC(C(=O)C(=O)Nc1cccc(C(F)(F)F)c1)c1c(Cl)cccc1Cl (stereo not given),10.1% (inactive)
17,CC(=O)SC1CC2CCC1C2 (stereo not given),0.75% (inactive)
18,CNc1ccn(C2OC(CO)C(O)C2O)c(=O)n1 (stereo not given),-9.5% (inactive)
19,Cc1c2n(c(=O)[nH]c1=O)C1OC(CO)C(N=[N+]=[N-])C1O2 (stereo not given),-5.5% (inactive)
20,CC(=O)OC12CC3CCC4C(CCC5(C)C(C(C)CCCC(C)C)CCC45)C3(C)CC1O2 (stereo not given),71% (active)

row,Compound,growth inhibition
1,O=C(N/N=C\c1coc([N+](=O)[O-])c1)N/N=C/c1ccoc1,0.75% (inactive)
2,O=C(Nc1ccccc1Cl)c1ccc(Cl)cc1,4.75% (inactive)
3,CC(C)OC(=O)c1cc(N)ccc1Cl,29.1% (inactive)
4,COc1cc(/C=C/C(=O)Oc2ccccc2)ccc1C(=O)O/C=C/c1ccccc1,3.65% (inactive)
5,O=C(OC1COC(n2c(=O)oc3ccc(Cl)cc32)C(OC(=O)c2ccccc2)C1OC(=O)c1ccccc1)c1ccccc1 (stereo not given),8% (inactive)
6,CS(=O)(=O)OCC1NC(=O)C(COS(C)(=O)=O)NC1=O (stereo not given),-10.4% (inactive)
7,COc1ccc(C(=O)N/N=C/c2c(C)n(C)n(-c3ccccc3)c2=O)cc1,-54.1% (inactive)
8,COc1ccc(C2OC(=O)C(=O)C2=O)cc1OC (stereo not given),-25.9% (inactive)
9,CCCCCCC(C#N)(CCN(C)C)c1ccccc1 (stereo not given),15.4% (inactive)
10,CCOC(=O)N1C(c2ccccc2)N(c2ccccc2)C(c2ccccc2)N1C(=O)OCC (stereo not given),4.7% (inactive)
11,O=C1C(N=Cc2c(O)ccc3ccccc23)CON1C(c1ccccc1)(c1ccccc1)c1ccccc1 (stereo not given),55.5% (inactive)
12,CCOC(=O)c1c[nH]c2c(=O)n(C)c(=O)[nH]c12,7.25% (inactive)
13,COc1ccc(/C=C2\N=C(c3ccc([N+](=O)[O-])cc3)OC2=O)cc1,-2.7% (inactive)
14,O=C(O)C1=CN=C(C(=O)O)NN1,-24.4% (inactive)
15,CCCC(C)C(=O)OC1CCCCC1 (stereo not given),9.35% (inactive)
16,CCc1nc2cc(F)ccc2[nH]c1=O,17.3% (inactive)
17,CCOC(=O)N(CCCl)C(=O)C(C)C,-21.6% (inactive)
18,CN(C)C(=S)/N=c1\ssc(=S)n1Cc1ccccc1,-10.4% (inactive)
19,Cc1cc(=O)n2c(n1)Nc1ccccc1C2,22.5% (inactive)
20,O=C1c2ccccc2C(=O)N1/N=C\c1ccc(O)cc1,6.8% (inactive)
